# From ChEMBL document CHEMBL2218924, “A broad activity screen in support of a chemogenomic map for kinase signalling research and drug discovery” (Biochem J, 2013)
# Assays:
# [1] = molecular target: T1, Ephrin type-A receptor 3 (Homo sapiens) (UniProt P29320); settings: at 10 µM
# T1 sequence (whole entry): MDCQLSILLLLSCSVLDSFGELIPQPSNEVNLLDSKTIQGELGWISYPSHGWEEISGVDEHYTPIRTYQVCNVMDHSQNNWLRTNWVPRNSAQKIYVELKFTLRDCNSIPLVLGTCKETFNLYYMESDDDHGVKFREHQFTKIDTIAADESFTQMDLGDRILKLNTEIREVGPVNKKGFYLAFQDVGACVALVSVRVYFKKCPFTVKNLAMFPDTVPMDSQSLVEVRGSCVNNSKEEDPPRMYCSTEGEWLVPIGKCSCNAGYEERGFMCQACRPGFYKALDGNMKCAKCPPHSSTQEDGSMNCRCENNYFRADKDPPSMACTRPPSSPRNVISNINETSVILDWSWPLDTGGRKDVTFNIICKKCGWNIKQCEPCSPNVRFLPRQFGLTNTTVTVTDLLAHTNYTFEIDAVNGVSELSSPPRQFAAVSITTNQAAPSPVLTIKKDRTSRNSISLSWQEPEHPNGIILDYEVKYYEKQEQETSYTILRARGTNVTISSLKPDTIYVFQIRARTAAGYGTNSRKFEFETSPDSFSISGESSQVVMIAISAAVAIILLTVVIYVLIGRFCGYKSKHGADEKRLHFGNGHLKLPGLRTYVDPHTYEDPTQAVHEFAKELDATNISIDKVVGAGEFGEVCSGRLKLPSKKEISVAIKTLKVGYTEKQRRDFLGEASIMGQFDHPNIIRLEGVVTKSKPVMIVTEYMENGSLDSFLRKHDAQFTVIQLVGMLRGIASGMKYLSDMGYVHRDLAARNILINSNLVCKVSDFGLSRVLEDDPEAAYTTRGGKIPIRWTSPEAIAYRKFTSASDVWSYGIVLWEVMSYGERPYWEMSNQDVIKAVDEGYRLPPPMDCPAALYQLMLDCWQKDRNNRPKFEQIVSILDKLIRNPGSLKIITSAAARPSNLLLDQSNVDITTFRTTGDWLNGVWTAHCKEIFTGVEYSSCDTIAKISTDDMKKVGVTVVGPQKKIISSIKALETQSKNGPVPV
# [2] = molecular target: Ephrin type-A receptor 4 (Homo sapiens) (UniProt P54764); settings: at 1 µM
# [3] = molecular target: Ephrin type-A receptor 5 (Homo sapiens) (UniProt P54756); settings: at 1 µM
# [4] = molecular target: Ephrin type-A receptor 7 (Homo sapiens) (UniProt Q15375); settings: at 1 µM
# [5] = molecular target: Ephrin type-A receptor 7 (Homo sapiens) (UniProt Q15375); settings: at 10 µM
# [6] = molecular target: T2, Ephrin type-A receptor 8 (Homo sapiens) (UniProt P29322); settings: at 1 µM
# T2 sequence (whole entry): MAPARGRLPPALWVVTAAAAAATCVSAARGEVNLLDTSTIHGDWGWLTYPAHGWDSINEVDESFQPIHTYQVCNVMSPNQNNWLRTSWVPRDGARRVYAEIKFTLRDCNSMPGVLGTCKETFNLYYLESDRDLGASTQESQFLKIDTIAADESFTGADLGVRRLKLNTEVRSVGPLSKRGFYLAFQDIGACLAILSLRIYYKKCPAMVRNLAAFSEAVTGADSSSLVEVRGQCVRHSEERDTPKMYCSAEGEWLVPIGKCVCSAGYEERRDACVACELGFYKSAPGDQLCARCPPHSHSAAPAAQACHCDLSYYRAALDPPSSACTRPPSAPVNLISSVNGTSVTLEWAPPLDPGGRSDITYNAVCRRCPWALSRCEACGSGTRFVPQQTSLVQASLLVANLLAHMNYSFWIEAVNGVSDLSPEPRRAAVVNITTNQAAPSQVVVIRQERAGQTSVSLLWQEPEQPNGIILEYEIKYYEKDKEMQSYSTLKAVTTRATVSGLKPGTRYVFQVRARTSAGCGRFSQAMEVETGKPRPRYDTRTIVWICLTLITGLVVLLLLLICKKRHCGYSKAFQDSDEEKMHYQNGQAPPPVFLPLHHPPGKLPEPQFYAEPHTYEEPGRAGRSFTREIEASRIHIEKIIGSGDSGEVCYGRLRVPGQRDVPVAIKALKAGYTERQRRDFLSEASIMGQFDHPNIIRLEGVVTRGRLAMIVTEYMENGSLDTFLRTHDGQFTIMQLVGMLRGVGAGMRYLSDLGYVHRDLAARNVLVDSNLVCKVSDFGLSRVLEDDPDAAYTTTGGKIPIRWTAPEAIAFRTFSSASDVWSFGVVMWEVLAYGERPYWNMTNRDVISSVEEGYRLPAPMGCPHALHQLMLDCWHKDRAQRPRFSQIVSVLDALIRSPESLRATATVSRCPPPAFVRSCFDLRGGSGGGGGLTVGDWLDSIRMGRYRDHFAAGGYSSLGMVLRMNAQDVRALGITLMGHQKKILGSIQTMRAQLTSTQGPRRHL
# [7] = molecular target: T2, Ephrin type-A receptor 8 (Homo sapiens); settings: at 10 µM
# [8] = molecular target: T3, Ephrin type-B receptor 1 (Homo sapiens) (UniProt P54762); settings: at 1 µM
# T3 sequence (whole entry): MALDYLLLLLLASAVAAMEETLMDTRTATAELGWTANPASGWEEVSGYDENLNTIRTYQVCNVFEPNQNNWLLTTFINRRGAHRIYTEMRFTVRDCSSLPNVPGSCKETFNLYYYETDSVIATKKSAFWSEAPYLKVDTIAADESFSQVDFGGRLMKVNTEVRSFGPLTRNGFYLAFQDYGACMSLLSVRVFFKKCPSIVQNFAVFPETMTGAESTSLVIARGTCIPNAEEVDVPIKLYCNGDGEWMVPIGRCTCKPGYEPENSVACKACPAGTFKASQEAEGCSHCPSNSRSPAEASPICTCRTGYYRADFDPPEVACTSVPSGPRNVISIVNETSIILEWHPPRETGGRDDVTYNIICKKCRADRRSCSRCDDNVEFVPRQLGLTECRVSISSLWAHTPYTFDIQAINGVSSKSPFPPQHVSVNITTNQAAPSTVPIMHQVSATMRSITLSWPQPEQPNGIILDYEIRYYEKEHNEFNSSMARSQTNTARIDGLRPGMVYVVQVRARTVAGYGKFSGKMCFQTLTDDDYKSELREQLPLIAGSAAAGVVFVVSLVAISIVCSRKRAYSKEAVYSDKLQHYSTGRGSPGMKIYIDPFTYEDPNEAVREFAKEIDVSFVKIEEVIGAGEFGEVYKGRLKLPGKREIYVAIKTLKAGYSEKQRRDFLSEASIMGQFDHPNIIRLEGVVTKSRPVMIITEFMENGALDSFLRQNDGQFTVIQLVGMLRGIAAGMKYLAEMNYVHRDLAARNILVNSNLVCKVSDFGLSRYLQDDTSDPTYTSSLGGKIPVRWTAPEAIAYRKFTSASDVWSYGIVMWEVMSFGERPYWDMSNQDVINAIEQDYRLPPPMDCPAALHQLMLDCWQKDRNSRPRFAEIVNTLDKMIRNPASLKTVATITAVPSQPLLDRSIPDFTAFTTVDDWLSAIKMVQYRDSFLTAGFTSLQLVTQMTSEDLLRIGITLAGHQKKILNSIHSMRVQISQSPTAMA
# [9] = molecular target: T3, Ephrin type-B receptor 1 (Homo sapiens); settings: at 10 µM
# [10] = molecular target: T4, Ephrin type-B receptor 2 (Homo sapiens) (UniProt P29323); settings: at 1 µM
# T4 sequence (whole entry): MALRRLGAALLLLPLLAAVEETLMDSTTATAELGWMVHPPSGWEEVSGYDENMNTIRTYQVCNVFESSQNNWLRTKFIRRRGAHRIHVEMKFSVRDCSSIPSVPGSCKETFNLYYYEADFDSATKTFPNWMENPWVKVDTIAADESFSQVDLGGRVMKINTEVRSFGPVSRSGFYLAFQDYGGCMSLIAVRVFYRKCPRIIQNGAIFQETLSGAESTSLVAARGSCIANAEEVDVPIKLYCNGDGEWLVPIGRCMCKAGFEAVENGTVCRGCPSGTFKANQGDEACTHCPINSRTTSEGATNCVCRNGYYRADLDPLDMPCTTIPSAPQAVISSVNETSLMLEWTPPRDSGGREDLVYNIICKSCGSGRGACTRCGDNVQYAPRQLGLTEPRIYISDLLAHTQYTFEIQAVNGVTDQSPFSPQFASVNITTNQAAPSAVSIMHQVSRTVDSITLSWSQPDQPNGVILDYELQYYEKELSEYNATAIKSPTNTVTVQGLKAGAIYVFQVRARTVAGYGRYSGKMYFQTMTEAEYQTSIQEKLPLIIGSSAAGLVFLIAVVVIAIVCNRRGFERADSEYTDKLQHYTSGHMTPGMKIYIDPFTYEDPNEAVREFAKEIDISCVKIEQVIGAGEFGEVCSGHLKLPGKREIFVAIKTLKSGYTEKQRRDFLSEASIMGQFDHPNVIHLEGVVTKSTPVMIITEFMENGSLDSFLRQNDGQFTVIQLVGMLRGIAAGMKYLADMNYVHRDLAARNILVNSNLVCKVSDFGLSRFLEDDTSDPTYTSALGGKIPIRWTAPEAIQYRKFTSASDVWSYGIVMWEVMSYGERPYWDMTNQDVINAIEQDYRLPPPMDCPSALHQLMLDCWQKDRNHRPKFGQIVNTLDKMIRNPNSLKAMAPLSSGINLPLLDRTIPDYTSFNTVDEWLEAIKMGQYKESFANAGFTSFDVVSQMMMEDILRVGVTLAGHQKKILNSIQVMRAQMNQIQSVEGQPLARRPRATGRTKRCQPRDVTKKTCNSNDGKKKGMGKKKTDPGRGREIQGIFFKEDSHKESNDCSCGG
# [11] = molecular target: T4, Ephrin type-B receptor 2 (Homo sapiens); settings: at 10 µM
# [12] = molecular target: T5, Ephrin type-B receptor 3 (Homo sapiens) (UniProt P54753); settings: at 1 µM
# T5 sequence (whole entry): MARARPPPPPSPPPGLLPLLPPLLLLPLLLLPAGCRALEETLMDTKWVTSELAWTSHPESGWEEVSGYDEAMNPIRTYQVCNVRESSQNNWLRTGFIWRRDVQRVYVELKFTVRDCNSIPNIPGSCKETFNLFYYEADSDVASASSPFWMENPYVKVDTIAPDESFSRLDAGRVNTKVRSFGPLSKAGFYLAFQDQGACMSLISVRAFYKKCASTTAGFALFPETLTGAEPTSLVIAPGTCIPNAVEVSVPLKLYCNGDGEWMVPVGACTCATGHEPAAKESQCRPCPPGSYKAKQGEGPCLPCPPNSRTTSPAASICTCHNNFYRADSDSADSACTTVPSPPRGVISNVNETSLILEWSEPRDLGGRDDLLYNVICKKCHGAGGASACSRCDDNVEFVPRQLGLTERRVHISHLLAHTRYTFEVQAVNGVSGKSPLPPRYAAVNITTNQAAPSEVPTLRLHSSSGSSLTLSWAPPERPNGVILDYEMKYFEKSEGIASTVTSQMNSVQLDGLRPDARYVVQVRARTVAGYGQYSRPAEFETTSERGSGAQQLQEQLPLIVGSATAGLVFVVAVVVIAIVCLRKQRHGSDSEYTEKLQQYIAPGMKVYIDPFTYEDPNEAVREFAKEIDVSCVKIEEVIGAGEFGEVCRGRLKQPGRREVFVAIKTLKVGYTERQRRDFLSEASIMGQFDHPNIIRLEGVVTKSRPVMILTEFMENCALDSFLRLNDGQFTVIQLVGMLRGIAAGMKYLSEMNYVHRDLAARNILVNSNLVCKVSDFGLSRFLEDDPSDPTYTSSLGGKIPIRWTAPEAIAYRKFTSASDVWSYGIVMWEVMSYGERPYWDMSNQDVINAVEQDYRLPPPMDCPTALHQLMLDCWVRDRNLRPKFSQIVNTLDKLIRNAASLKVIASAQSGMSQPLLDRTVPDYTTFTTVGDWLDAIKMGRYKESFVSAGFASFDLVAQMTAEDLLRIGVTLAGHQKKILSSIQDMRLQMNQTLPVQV
# [13] = molecular target: T5, Ephrin type-B receptor 3 (Homo sapiens); settings: at 10 µM
# [14] = molecular target: T6, Ephrin type-B receptor 4 (Homo sapiens) (UniProt P54760); settings: at 1 µM
# T6 sequence (whole entry): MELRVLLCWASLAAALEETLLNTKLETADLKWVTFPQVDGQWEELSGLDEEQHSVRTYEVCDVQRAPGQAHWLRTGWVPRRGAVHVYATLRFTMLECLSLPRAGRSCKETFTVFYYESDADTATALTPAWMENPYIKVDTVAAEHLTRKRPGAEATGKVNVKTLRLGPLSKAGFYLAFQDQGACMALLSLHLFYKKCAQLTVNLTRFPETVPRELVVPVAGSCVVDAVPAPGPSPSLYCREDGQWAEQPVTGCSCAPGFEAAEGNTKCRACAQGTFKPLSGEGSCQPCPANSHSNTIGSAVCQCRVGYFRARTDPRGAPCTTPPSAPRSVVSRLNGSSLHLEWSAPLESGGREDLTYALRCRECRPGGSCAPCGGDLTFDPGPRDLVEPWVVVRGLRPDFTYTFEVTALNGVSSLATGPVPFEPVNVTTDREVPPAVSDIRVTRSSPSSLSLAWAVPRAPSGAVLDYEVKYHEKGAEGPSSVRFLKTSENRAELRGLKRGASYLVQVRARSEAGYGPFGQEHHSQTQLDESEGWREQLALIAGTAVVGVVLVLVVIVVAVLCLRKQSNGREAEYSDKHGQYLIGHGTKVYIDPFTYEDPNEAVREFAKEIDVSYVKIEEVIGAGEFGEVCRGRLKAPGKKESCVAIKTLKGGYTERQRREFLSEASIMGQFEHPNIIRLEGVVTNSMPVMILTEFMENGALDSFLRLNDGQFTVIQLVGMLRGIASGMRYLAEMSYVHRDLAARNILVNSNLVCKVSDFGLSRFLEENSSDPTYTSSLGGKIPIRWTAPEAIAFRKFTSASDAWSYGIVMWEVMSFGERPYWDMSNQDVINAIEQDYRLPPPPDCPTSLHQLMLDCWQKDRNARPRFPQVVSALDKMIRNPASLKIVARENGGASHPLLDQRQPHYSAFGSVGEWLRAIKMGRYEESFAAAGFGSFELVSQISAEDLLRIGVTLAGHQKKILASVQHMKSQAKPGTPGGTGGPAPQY
# [15] = molecular target: T6, Ephrin type-B receptor 4 (Homo sapiens); settings: at 10 µM
# [16] = molecular target: Receptor tyrosine-protein kinase erbB-4 (Homo sapiens) (UniProt Q15303); settings: at 1 µM
# [17] = molecular target: Receptor tyrosine-protein kinase erbB-4 (Homo sapiens) (UniProt Q15303); settings: at 10 µM
# [18] = molecular target: Focal adhesion kinase 1 (Homo sapiens) (UniProt Q05397); settings: at 1 µM
# Focal adhesion kinase 1 (Homo sapiens), sequence (Q05397 2-1052 limits assumed): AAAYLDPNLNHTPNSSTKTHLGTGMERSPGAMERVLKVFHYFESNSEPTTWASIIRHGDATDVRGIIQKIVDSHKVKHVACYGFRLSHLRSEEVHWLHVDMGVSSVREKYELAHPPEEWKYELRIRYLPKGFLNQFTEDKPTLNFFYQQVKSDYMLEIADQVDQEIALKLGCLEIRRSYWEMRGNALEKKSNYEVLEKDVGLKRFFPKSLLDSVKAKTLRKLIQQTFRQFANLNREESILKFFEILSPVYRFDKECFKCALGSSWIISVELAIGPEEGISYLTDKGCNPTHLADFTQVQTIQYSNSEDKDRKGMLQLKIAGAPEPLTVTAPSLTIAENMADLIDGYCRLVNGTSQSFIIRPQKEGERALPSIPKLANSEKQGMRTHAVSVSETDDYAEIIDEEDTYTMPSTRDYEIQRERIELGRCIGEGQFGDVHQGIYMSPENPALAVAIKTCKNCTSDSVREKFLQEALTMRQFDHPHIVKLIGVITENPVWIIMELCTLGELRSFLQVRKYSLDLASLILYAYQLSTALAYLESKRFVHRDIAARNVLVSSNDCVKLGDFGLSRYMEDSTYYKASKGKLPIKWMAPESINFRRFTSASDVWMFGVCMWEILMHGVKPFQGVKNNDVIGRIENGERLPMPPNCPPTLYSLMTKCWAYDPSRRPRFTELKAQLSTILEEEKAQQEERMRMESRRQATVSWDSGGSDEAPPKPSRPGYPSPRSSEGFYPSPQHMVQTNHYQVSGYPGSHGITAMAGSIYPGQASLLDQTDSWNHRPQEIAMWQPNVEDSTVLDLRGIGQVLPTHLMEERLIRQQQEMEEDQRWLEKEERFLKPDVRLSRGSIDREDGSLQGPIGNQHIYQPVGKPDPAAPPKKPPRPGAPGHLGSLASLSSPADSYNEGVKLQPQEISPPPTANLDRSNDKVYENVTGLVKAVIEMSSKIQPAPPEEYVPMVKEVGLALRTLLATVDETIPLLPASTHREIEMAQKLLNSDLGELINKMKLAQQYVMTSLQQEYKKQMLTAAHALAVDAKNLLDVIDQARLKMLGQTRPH
# Ephrin type-A receptor 7 (Homo sapiens), sequence (Q15375 28-998 limits assumed): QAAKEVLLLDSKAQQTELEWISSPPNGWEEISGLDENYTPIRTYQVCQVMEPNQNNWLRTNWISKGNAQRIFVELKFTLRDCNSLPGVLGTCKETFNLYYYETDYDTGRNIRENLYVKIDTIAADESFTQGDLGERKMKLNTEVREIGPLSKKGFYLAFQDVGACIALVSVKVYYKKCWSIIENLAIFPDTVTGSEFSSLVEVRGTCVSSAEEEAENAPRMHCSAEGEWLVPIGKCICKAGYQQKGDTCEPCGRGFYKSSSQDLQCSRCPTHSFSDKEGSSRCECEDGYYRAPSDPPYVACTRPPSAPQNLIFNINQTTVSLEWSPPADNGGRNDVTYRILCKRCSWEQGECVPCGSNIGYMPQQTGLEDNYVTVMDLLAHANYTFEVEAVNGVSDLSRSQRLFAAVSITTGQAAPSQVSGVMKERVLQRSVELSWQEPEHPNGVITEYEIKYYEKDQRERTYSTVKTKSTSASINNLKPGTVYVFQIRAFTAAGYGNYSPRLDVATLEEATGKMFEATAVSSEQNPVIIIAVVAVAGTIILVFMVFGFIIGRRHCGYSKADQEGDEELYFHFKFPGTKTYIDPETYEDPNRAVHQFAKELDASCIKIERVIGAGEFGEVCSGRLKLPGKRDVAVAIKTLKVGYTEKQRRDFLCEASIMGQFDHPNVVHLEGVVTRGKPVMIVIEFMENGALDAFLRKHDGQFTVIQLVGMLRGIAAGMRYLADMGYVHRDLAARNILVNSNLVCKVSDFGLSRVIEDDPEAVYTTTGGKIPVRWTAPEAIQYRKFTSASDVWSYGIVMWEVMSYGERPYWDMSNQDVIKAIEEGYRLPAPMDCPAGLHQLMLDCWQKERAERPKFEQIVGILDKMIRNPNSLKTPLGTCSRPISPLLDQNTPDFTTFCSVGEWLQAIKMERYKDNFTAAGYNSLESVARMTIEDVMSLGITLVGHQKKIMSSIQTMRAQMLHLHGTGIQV
# Receptor tyrosine-protein kinase erbB-4 (Homo sapiens), sequence (Q15303 whole entry): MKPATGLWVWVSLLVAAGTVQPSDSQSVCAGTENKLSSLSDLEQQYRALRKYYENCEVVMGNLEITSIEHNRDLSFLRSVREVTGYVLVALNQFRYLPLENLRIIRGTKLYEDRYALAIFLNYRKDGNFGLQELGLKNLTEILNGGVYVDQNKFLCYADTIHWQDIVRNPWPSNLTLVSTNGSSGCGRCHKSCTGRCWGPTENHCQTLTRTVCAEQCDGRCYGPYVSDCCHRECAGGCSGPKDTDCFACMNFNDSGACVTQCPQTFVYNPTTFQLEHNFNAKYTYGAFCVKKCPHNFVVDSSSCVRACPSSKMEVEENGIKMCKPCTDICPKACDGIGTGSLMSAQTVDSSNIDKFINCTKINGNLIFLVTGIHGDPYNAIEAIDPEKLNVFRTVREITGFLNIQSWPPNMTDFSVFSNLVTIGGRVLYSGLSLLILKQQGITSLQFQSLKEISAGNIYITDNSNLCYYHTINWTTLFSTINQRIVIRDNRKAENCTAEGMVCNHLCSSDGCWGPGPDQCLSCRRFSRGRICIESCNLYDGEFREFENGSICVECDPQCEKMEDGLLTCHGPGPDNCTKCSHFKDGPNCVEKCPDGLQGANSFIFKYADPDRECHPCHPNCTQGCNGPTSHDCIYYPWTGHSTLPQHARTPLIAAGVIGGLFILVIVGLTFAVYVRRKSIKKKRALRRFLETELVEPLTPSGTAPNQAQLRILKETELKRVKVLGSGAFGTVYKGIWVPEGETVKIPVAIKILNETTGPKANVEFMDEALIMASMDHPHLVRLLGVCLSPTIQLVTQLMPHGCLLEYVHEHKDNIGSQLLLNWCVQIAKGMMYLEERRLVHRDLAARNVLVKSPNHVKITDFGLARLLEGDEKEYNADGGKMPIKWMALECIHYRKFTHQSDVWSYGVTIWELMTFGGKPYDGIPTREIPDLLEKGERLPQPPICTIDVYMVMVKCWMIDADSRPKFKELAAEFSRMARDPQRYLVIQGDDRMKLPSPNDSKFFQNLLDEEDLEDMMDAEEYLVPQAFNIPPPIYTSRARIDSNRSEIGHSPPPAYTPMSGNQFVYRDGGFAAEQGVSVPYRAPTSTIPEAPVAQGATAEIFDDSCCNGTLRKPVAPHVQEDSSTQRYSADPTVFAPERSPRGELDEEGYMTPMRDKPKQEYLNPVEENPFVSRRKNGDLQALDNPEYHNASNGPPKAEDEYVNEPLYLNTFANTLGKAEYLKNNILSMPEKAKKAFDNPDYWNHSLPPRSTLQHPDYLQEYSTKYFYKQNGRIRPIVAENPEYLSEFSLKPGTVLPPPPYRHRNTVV
# Ephrin type-A receptor 4 (Homo sapiens), sequence (P54764 whole entry): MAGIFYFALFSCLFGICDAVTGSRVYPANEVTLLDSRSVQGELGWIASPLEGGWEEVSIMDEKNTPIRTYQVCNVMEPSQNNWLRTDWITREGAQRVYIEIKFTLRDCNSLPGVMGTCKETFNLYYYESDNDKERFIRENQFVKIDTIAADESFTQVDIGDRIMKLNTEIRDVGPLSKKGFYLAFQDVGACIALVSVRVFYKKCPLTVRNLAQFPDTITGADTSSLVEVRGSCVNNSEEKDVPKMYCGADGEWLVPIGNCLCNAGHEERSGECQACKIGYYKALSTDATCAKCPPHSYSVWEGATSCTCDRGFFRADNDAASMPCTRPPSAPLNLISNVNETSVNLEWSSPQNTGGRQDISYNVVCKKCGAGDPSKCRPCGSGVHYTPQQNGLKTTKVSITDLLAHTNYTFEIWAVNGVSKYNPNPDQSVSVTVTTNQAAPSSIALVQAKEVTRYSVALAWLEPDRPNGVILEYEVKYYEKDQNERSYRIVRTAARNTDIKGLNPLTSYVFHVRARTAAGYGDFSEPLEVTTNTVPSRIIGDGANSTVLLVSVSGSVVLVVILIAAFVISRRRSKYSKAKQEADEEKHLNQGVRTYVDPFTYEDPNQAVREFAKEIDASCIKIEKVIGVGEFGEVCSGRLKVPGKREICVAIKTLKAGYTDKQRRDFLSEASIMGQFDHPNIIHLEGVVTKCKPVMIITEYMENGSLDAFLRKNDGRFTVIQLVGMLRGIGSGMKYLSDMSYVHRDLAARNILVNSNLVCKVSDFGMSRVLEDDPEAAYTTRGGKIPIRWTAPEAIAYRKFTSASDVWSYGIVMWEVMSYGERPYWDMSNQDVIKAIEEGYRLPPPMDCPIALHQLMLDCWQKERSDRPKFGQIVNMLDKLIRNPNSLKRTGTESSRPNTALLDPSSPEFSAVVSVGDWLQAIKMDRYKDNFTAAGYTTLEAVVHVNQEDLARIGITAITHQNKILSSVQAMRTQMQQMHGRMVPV
smiles,measurement,setting,value
C[C@@H](N)[C@H]1CC[C@H](C(=O)Nc2ccncc2)CC1,residual activity,[1],97%
same,residual activity,[2],95%
same,residual activity,[3],84%
same,residual activity,[4],96%
same,residual activity,[5],90%
same,residual activity,[6],105%
same,residual activity,[7],108%
same,residual activity,[8],101%
same,residual activity,[9],99%
same,residual activity,[10],90%
same,residual activity,[11],92%
same,residual activity,[12],111% (inactive)
same,residual activity,[13],110%
same,residual activity,[14],108%
same,residual activity,[15],102%
same,residual activity,[16],109%
same,residual activity,[17],113%
same,residual activity,[18],104%
